Pf Dd2 inh = blocks in vitro growth of P. falciparum Dd2 | P. falciparum Dd2 growth, SYBR Green, 72 h | Potency, µM (series often up to 28.9 µM), inactives show at the top dose activity, negative = inhibition, actives largely listed as inhibitors | 120,000 tested, 4.3% active | AID 1347417; active = well fitted inhibition curve with a large enough effect;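 note: plate controls were DMSO vehicle for no effect and reference drug for full effect; nearly all actives have a fitted effect of over 65% in size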
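Infected erythrocytes (Dd2, 0.3% parasitemia, 2.5% hematocrit final) are added to compound in RPMI-1640/Albumax II medium, grown 72 h at 37C in low oxygen, then lysed with saponin/Triton-X containing SYBR Green and read by fluorescence.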
* marks the source's active call; other numbers are inactive results; i = inactive; ! = repeats disagree; [ ] = another dose, or the depositor's remark. The entries come from a sample that favours hits as a whole. Potency is the fitted concentration of half-maximal effect.

SMILES	Pf Dd2 inh
CC(C)c1ccc(CC(=O)N2CCCc3ncc(C(=O)Nc4cccnc4)cc32)cc1	0.631µM*
CNc1nc2c(s1)C(c1cccc(F)c1)CC(=O)N2 (stereo unspecified)	-13.1%
Cc1ccc(NC(=O)c2cn(-c3ccccc3)nc2-c2ccccc2)cc1	-27.9%
CS(=O)(=O)N1CCCC(C(=O)NC2CCN(Cc3ccccc3)CC2)CCNC(=O)CC1 (stereo unspecified)	13.9%
CCOC(=O)c1ccc(NC(=O)N2Cc3[nH]cnc3C[C@H]2c2nc(-c3ccc(OC(F)(F)F)cc3)no2)cc1	i
Cc1cccc(-c2cc(-c3ccccc3)nc(SCC(=O)Nc3ccccc3)c2C#N)c1	13.3%
C[C@H]1[C@@H]2[C@@H](O)C([C@H](C)C(=O)NCc3ccccn3)CC[C@@]2(C)CC[C@@H]1NC(=O)c1ccc(C#N)cc1 (stereo partly specified)	8.91µM*
COc1ccc(Cl)cc1NC(=O)c1cnc(SC)nc1-c1ccccc1	7.6%
CCC(=O)Oc1c(Sc2ccc(Cl)cc2)c(C)nn1-c1ccccc1	-21.9%
OCC1CCCCN1CCNc1nccc(-c2cccnc2)n1 (stereo unspecified)	-29.8%
C[C@@]1(O)CCN(C(=O)c2cccc(F)c2)C[C@H]1N1CCCC1	2.5%[5.79 µM]
O=C(O)c1cccc(C2CCCN(C(=O)CCCn3ccnc3)C2)c1 (stereo unspecified)	-22.2%
CCC1c2nccn2CCCN1C(=O)Cc1ccc(OC)cc1 (stereo unspecified)	7.08µM*
CCN(CC)c1cc(C)c2cc(NC(=O)c3cccc(F)c3)ccc2n1	-6.2%
COC(=O)[C@@H]1Cc2c([nH]c3ccccc23)[C@H]2C[C@@H](NCCN3CCOCC3)C[C@@H](c3ccc(C(F)(F)F)cc3)N21	8.91µM*
CN1CCC(C(=O)N2CCC3(CC2)OC(=O)N(Cc2ccccc2F)C3(C)c2ccccc2)CC1 (stereo unspecified)	5.62µM*
CCc1cc(C(=O)NCc2ccc(F)cc2)no1	8.4%
CCN(CC)CCCNC(=O)Cn1ncc2c3ccccc3n(Cc3ccccc3)c2c1=O	-22.0%
COc1cccc(-c2cc3c(=O)n(CCNC(=O)c4ccc(C(C)(C)C)cc4)ccn3n2)c1	1.12µM*
CCOC(=O)C1CCN(S(=O)(=O)c2cc3c4c(c2)CC(=O)N4CCC3)CC1	10µM*
COCCn1ncc(N2CCCC(CC(=O)NCc3ccncc3)C2)cc1=O (stereo unspecified)	36.7%
O=C(CC1N=C2c3ccccc3N=C(SCc3ccc(F)cc3)N2C1=O)NCCc1ccccc1 (stereo unspecified)	-18.2%
CCc1nc2c(c(-c3ccc(Cl)cc3)n1)CN([S+](C)(=O)[O-])CC2	-19.0%[44.1 µM]
Cc1ccc(-c2ccccc2CN)c(C)c1	5.01µM*
Cc1c(NC(=O)CCc2cc3n(n2)CCNC3)cccc1-c1nncn1C	-2.7%
SMILES	Pf Dd2 inh
CN(C)c1nc2c(c(=O)[nH]1)CCN(Cc1ccc(F)c(Cl)c1)CC2	-0.6%[5.79 µM]
CCc1cccc(NC(=O)CN2C(=O)NC(c3ccccc3Cl)C3=C2COC3=O)c1 (stereo unspecified)	-5.3%
CCCCC(=O)N1CCc2cc(OC)c(OC)cc2C1COc1ccc(C(=O)OCC)cc1 (stereo unspecified)	11.2µM*
Cc1ncccc1OC1(C(=O)N2CCCC2c2nc(C(C)C)no2)CCNCC1 (stereo unspecified)	-4.9%
CCc1ccc(C(=O)N2CCC(Oc3ncccc3C(=O)N(C)C)C2)cc1 (stereo unspecified)	-12.9%
Cc1nc(CCCNC(=O)[C@H]2CCC[C@@H](O)C2)sc1C	3.5%
NCc1ccccc1-c1ccc(O)cc1	5.0%[44.1 µM]
Cc1ccccc1S(=O)(=O)N1CCCC(CCC(=O)NCc2ccc(F)cc2)C1 (stereo unspecified)	-8.1%
CCC(C(=O)N1CCN(c2ccc(C#N)cn2)CC1)n1cccn1 (stereo unspecified)	0.6%
COc1ncccc1-c1cc(-c2c(C)noc2C)c2cncn2c1	10µM*
O=C(CCC1CCN(C(=O)c2ccccc2)CC1)NCCCN1CCOCC1	-9.5%
O=C(C1CCCC1)N1CCC(CCOc2ccccc2F)C1 (stereo unspecified)	i
O=C(Cn1cccc1-c1nc(-c2ccc3c(c2)OCO3)no1)NC1CCCCC1	-22.5%
O=C(c1ccc(F)c(Cl)c1)N1CCCC2(C1)NC(=O)N(Cc1ccccc1)C2=O (stereo unspecified)	-24.2%
COc1ccc(OC)c(CCNC(=O)c2ccc3c(c2)N(Cc2ccccc2)CCS3)c1	-20.7%
CC[C@@H]1[C@@H](NC(=O)CCCn2nnc(-c3ccc(F)cc3)n2)[C@@H]2CCO[C@H]12	-13.1%
COc1ccc(-c2cc(-c3ccc(F)cc3)cn3cncc23)cc1	3.16µM*
CO[C@@H]1COCC[C@H]1NC(=O)c1ccc(CSc2ccccn2)cc1	-10.1%
CN(CCNC(=O)CCC[C@H]1NC[C@@H]2CC1CN(Cc1ccccc1)C2)C1CCCCC1	-12.9%
CCc1nc2ccc(C(=O)NCc3ccc(N(C)C)cc3)cc2nc1CC	3.55µM*
CN(C)c1ccc(CNC(=O)c2ccc3nc(Cc4ccccc4)oc3c2)cc1	-26.3%
COc1ccc(CCC(=O)N2CCC3(CC2)CC(Cc2nc(-c4cnccn4)no2)CCO3)cc1 (stereo unspecified)	i
COc1ccccc1N1CCN([C@@H]2[C@H](O)[C@H](CO)O[C@@H]2CN)CC1	30.8%
Cc1cc(N2CCCCC2)nc2ccc(NC(=O)/C=C/c3ccc(OC(C)C)cc3)cc12	10µM*
COCCN(C)C[C@H]1C[C@H](CO)CN(C(=O)c2[nH]nc(-c3ccccc3)c2C)C1	-23.4%
SMILES	Pf Dd2 inh
O=C(NC1CCN(c2cc(-c3ccccc3)[nH]n2)CC1)c1cc2ccccc2[nH]1	i
CCN(CC)c1ncccc1CNC(=O)c1coc2c1C(=O)CCC2	-22.1%
COC(=O)CN1C(=O)[C@@H]2C[C@@H](O)CN2C2(CN(Cc3ccccn3)C2)C1=O	-10.5%[44.1 µM]
Cc1ccc(-n2ncc(C(=O)N3CCN(Cc4ccccc4)CC3)c2C2CCN(C(=O)OC(C)(C)C)CC2)c(C)c1	8.91µM*
CN1CCC(C(=O)N2Cc3ccccc3CC3(CCN(Cc4ccc(O)cc4)C3)C2)CC1 (stereo unspecified)	0.4%
O=C1CC(c2ccccc2)N(C(=O)CNS(=O)(=O)c2ccc3c(c2)CCC3)CCCCCCN1 (stereo unspecified)	11.2µM*
CCc1ccccc1NC(=O)CN1C(=O)c2cccnc2Sc2ccccc21	-19.3%
CCc1nc2c(=O)n(CC(=O)NC(C)c3ccc(F)cc3)nc(C)c2s1 (stereo unspecified)	i
O=C(NCCCN1CCCC1=O)c1ccc2c(c1)[nH]c(=O)n2C1CCC(O)CC1 (stereo unspecified)	15.8%
Cc1cccc(CSc2nc3c([nH]c4ccccc43)c(=O)n2C)c1	27.5%
Cc1ccc(-c2cccc(CN3CCN(c4ccc(Cl)nn4)C(=O)C3)c2)c(C)c1	-20.6%
COCc1nc(C2CC(NC(=O)CN3C(=O)CN(C)C3=O)C2)cc(=O)[nH]1 (stereo unspecified)	-11.7%
O=C(c1ccc(Cl)s1)N1CCC(n2cc(-c3nc(-c4ccccc4)no3)nn2)C1 (stereo unspecified)	i
COc1ccc(-c2nc(C3CC(=O)N(c4ccc(F)cc4)C3)no2)cc1F (stereo unspecified)	52.6%

Screening data deposited in PubChem BioAssay by National Center for Advancing Translational Sciences (NCATS).
